Experimental findings from PubChem BioAssay (EPA / NIEHS) are described below.

Inconclusive results are not listed. More than one record can exist for a structure, and the calls need not agree. Activity calls are given as the source filed them. How the source made its calls, unless noted: active means hit-call score of the fitted dose curve at least 0.9, where 1 is the maximum; inactive means score below 0.9.

Read-out in assay [1]: Monokine induced gamma interferon (MIG), CXCL9 (gene 4283)
As to the kind of experiment: BSK_SAg_MIG: BioMAP Diversity Plus: SAg Assay for Monokine induced gamma interferon (MIG) Biomarker Activity (AID 2283092). As to conditions: primary human HUVEC with PBMC; actives raise or lower the signal. In a few lines:
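Measures CXCL9 protein by ELISA in a human vascular primary-cell co-culture (umbilical vein endothelium with PBMC) 24 h after chemical addition. Activity is scored up or down from the DMSO control.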

Assay [2] is described as follows: BSK_SAg_PBMCCytotoxicity: PBMC Cytotoxicity Assessment in the BioMAP Diversity Plus: SAg Assay (AID 2283093).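 Further: PBMC viability measured as Alamar Blue reduction fluorescence at 546/580 nm; fitted both ways against DMSO so a hit may be loss or gain of signal.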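 On AC50: PBMC superantigen activated with SEB plus TSST-1 one hour after compound addition.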 The settings on record: primary human HUVEC with PBMC. The procedure, abridged:
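Alamar Blue reduction (6 h, ex/em 546/580 nm) read after 90 h culture of PBMC pre-dosed 1 h then stimulated with SEB plus TSST-1, 20 ng/mL each. Gain or loss of signal fitted relative to DMSO.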

Read-out in assay [3]: Interleukin-8 (IL8), CXCL8 (gene 3576)
As to the kind of experiment: BSK_SAg_IL8: BioMAP Diversity Plus: SAg Assay for Interleukin-8 (IL8) Biomarker Activity (AID 2283094). As to conditions: primary human HUVEC with PBMC; actives raise or lower the signal. In a few lines: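 ELISA readout of IL-8 from a superantigen-activated endothelial/PBMC primary human co-culture, taken 24 h post-dosing and fitted in both directions against DMSO; parallel SRB total-protein staining flags overt cytotoxicity.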

Assay [4] can be described thus: BSK_SAg_Proliferation: Cell Proliferation Assessment in the BioMAP Diversity Plus: SAg Assay (AID 2283095).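 Further: relative cell number as total protein by SRB absorbance in sub-confluent culture.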 As to conditions: primary human HUVEC with PBMC. In a few lines:
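Relative cell number in the endothelial cell/PBMC co-culture was quantified at 96 h by SRB staining (0.1% SRB, 10% TCA fixation, read at 560 nm). Curves were fitted in both directions relative to DMSO baseline.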

Assay [5] addresses human CYP2A6, CYP2A6 (gene 1548) (UniProt P11509). The assay is described as follows: NVS_ADME_hCYP2A6: NovaScreen (NVS) CYP450-related Enzyme Activity (ADME) Assay for human CYP2A6 (AID 2283099; active means hit-call score of the fitted dose curve at least 0.9, where 1 is the maximum). In a few lines: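 Cell-free fluorescence readout of recombinant human CYP2A6 expressed in insect cells, read 0.5 h after dosing; loss of signal versus acetonitrile negative control. Primary screen in duplicate at 10 uM; actives re-run in concentration-response up to 20 uM.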

A short description of assay [6]: BSK_SAg_SRB: Viability Assessment in the BioMAP Diversity Plus: SAg Assay (AID 2283096).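 Further: cells read one day after compound addition; hits may be either gain or loss of signal compared with DMSO.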 As to conditions: primary human HUVEC with PBMC. The procedure, abridged:
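SRB absorbance at 560 nm served as the viability read-out. Cells (HUVEC plus peripheral blood mononuclear cells) were TCA-fixed and stained 24 h post-dosing; activity fitted in both directions against DMSO controls.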

The target in assay [7] is human CYP2C9, CYP2C9 (gene 1559) (UniProt P11712). As to the kind of experiment: NVS_ADME_hCYP2C9: NovaScreen (NVS) CYP450-related Enzyme Activity (ADME) Assay for human CYP2C9 (AID 2283108; active means hit-call score of the fitted dose curve at least 0.9, where 1 is the maximum). In a few lines:
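Fluorescence readout of CYP2C9 activity (SF9-expressed human enzyme) at 0.75 h. The primary screen used 10 uM in duplicate, with concentration-response follow-up for actives; acetonitrile was the negative control.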

The target in assay [8] is human CYP2D6, CYP2D6 (gene 1565) (UniProt P10635). As to the kind of experiment: NVS_ADME_hCYP2D6: NovaScreen (NVS) CYP450-related Enzyme Activity (ADME) Assay for human CYP2D6 (AID 2283107; active means hit-call score of the fitted dose curve at least 0.9, where 1 is the maximum). In a few lines:
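Cell-free assay using recombinant enzyme expressed in insect cells, with fluorescence-intensity readout of enzyme activity 1 hour after chemical dosing. Loss of signal versus acetonitrile negative control indicates inhibition. Primary screen ran in duplicate at 10 uM; actives were retested in concentration series.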

The target of assay [9] is human CYP19A1, CYP19A1 (gene 1588) (UniProt P11511). The assay is described as follows: NVS_ADME_hCYP19A1: NovaScreen (NVS) CYP450-related Enzyme Activity (ADME) Assay for human CYP19A1 (AID 2283098; active means hit-call score of the fitted dose curve at least 0.9, where 1 is the maximum;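 on AC50: potency for inhibitors seen as loss of fluorescent enzyme signal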). The procedure, abridged:
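Primary testing was in duplicate at a single 10 uM concentration, with actives followed up in concentration-response series. Fluorescence read-out of recombinant enzyme activity at 0.5 h, cell-free. Acetonitrile was the negative-control baseline.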

Assay [10] addresses human Acid Phosphatase 1 (ACP1), ACP1 (gene 52) (UniProt P24666). The assay is described as follows: NVS_ENZ_hACP1: NovaScreen (NVS) Enzymatic Assay for human Acid Phosphatase 1 (ACP1) (AID 2283136; active means hit-call score of the fitted dose curve at least 0.9, where 1 is the maximum). The procedure, abridged: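 Cell-free fluorescence read-out of phosphatase activity, substrate and product separated by mobility shift, taken 1.5 h after compound addition; protein produced in Sf9. Single 25 uM duplicate screen, followed by concentration series for actives, scored as signal loss relative to DMSO.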

Assay [11] concerns the target human AKT serine/threonine Kinase 1 (AKT1), AKT1 (gene 207) (UniProt P31749). As to the kind of experiment: NVS_ENZ_hAKT1: NovaScreen (NVS) Enzymatic Assay for human AKT serine/threonine Kinase 1 (AKT1) (AID 2283138; active means hit-call score of the fitted dose curve at least 0.9, where 1 is the maximum). In a few lines: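 Screening first at 25 uM (duplicate), with threshold-passing chemicals re-tested in concentration series to a 50 uM maximum. Kinase activity read by fluorescence with mobility-shift separation of substrate and product, 1 h after dosing, DMSO baseline.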

The target in assay [12] is human Caspase 5 (CASP5), CASP5 (gene 838) (UniProt P51878). As to the kind of experiment: NVS_ENZ_hCASP5: NovaScreen (NVS) Enzymatic Assay for human Caspase 5 (CASP5) (AID 2283137; active means hit-call score of the fitted dose curve at least 0.9, where 1 is the maximum). In a few lines:
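Loss of fluorescent signal versus DMSO scored for E. coli-derived human CASP5 cleaving a fluorescent substrate, 2 h post-dosing; compounds first tested at 25 uM in duplicate, hits rerun in concentration series with 50 uM top concentration.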

human CYP2C9, CYP2C9 (gene 1559), sequence (P11712 whole entry, looked up): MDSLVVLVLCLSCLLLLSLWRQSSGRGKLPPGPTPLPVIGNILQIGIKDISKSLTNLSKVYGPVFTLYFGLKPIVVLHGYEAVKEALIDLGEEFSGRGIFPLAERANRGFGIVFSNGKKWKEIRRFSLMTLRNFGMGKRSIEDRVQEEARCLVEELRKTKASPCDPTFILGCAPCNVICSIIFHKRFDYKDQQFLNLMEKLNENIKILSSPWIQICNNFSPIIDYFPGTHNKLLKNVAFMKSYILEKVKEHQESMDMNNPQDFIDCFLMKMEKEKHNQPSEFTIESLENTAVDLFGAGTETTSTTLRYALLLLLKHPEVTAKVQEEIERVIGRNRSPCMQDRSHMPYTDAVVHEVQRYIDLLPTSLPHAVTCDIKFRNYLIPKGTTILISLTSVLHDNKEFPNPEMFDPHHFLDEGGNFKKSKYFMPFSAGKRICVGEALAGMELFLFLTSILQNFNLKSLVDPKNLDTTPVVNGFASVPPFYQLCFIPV
human CYP2A6, CYP2A6 (gene 1548), sequence (P11509 whole entry, looked up): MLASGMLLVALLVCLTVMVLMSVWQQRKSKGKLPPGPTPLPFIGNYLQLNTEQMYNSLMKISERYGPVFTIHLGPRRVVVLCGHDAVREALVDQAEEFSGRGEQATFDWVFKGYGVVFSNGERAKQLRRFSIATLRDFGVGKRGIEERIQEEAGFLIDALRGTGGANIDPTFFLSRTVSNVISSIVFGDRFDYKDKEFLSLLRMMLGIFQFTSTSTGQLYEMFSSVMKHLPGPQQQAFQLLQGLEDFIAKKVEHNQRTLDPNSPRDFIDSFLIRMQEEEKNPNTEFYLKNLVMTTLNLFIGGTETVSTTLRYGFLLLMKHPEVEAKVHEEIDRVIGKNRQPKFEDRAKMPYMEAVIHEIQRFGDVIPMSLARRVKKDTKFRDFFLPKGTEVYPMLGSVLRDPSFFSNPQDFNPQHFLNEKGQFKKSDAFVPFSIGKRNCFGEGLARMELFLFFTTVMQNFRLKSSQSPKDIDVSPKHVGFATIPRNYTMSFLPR
human CYP19A1, CYP19A1 (gene 1588), sequence (P11511 whole entry, looked up): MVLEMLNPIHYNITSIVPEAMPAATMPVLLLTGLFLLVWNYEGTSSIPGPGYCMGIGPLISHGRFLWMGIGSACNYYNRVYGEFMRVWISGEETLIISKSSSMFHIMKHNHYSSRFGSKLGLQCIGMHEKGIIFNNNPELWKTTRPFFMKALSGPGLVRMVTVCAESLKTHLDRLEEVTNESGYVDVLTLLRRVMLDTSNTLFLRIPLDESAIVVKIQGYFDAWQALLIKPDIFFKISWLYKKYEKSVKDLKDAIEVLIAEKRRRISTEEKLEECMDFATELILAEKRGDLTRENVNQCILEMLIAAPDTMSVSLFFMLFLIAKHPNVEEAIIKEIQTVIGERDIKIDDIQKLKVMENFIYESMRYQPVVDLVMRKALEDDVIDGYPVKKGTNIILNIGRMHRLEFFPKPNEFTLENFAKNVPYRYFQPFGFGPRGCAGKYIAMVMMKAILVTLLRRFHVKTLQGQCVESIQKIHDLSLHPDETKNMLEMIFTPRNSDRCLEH
human CYP2D6, CYP2D6 (gene 1565), sequence (P10635 whole entry, looked up): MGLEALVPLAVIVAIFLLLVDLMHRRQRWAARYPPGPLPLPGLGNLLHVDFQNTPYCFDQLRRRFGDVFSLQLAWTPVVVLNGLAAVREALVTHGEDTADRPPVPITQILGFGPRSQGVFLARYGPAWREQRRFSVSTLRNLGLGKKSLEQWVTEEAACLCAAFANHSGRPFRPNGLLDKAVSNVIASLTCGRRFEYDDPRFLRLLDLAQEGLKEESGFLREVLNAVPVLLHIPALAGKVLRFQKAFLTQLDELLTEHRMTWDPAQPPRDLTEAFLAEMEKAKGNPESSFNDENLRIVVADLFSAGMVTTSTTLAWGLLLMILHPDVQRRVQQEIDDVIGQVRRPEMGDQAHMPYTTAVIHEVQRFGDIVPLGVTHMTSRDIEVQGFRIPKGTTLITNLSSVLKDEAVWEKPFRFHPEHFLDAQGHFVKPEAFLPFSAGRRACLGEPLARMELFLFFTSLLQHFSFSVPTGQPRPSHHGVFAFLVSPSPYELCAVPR
human Acid Phosphatase 1 (ACP1), ACP1 (gene 52), sequence (P24666 whole entry, looked up): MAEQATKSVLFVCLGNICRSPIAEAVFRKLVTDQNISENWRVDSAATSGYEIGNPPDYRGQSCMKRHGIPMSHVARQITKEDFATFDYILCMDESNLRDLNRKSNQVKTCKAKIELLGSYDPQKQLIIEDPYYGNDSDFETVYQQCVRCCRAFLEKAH
human Caspase 5 (CASP5), CASP5 (gene 838), sequence (P51878 whole entry, looked up): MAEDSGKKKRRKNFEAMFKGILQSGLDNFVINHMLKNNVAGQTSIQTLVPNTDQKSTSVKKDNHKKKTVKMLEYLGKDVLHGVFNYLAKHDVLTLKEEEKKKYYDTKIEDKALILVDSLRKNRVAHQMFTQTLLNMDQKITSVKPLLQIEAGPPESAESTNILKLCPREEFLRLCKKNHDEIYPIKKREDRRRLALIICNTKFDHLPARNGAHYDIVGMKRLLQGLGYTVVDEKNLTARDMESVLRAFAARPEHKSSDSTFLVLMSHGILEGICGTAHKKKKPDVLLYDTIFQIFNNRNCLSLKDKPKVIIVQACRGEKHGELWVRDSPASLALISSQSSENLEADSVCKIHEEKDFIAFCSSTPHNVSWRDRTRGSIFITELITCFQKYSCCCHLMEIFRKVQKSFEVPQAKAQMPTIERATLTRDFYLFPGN
human AKT serine/threonine Kinase 1 (AKT1), AKT1 (gene 207), sequence (P31749 whole entry, looked up): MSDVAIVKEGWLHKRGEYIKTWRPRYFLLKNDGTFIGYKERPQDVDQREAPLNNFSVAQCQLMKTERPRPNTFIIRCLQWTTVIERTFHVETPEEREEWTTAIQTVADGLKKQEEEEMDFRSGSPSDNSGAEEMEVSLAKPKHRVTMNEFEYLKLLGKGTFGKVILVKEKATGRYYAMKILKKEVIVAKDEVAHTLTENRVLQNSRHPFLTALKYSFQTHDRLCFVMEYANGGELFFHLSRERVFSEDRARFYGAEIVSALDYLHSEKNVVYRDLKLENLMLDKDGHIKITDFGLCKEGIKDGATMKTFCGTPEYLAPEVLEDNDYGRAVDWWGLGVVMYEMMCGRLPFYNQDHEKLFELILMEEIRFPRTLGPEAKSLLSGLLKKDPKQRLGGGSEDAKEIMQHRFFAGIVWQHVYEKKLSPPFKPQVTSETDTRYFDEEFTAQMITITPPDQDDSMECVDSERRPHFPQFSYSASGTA

In the case of `Oc1ccccc1`, the outcome in [1], in [2], in assay [3], in assay [4] and in [5] was inactive.

The AC50 is the concentration giving half of the maximal activity seen. In the case of `CC(C)(C)c1csc(-c2cc3cc(OCc4ccccc4CC(=O)O)ccc3o2)n1`, the AC50 was 38.5 µM (active) in assay [1], 15.5 µM (active) in assay [3], 20.1 µM (active) in assay [4] and 20 µM (active) in [6]. Besides, the outcome in assay [2] was inactive.

As for `CCCOC(=O)c1cc(O)c(O)c(O)c1`, the result in assay [1], in assay [2], in assay [3], in [6] and in assay [7] was inactive. In addition, the concentration at half-maximal activity (AC50) in assay [4] is 17 µM (active).

Turning to `CCCCCCCCCCCCO`, the AC50 was 36.3 µM (active) in assay [1]; 35.1 µM (active) in [2]; 19.8 µM (active) in assay [3]; 30.1 µM (active) in assay [4]; 31.3 µM (active) in assay [6].

On to `CCN(CC)C(=O)c1cc(S(=O)(=O)Cc2ccccc2)c(N2CCC(c3ccccc3)CC2)cc1N(CC)CCN(C)C`, for which the AC50 in [1] is 15.2 µM (active); in assay [2] it was 6.84 µM (active); in assay [3] it was 5.2 µM (active); in assay [4], 5.1 µM (active); in [6], 12.7 µM (active); in assay [8], 5.11 µM (active). For the same compound, the AC50 in assay [7] is 12.5 µM (active).

Turning to `Cc1ncc(CO)c(CO)c1O`, the result in [1], in [2], in [3], in [4] and in assay [6] was inactive.

Take `Cc1cccc2ccccc12`: the outcome in assay [1], in assay [2], in [3], in assay [4] and in assay [6] was inactive.

With `Cc1ccc2oc(CN(Cc3ccccc3)C(=O)Nc3c(F)cc(F)cc3F)c(-c3ccc(Cl)cc3)c2c1`, the outcome in assay [1], in assay [2], in assay [3] and in assay [6] was inactive. Further, the AC50 in [4] was 6.03 µM (active).

For `O=C(Nc1ccc(Cl)cc1)Nc1ccc(Cl)c(Cl)c1`, the AC50 is 2.11 µM (active) in assay [1]; 2.72 µM (active) in assay [2]; 2.29 µM (active) in [3]; 1.79 µM (active) in [4]; 2.28 µM (active) in assay [6].

Turning to `CCCCCCCCOc1ccc(C(=O)c2ccccc2)c(O)c1`, the outcome in [1], in assay [2], in assay [3] and in assay [9] was inactive. The AC50 in assay [4] is 15 µM (active).

As for `O=C(O)c1ccccc1-n1cc(C(=O)O)c(=O)c2cc(Nc3c(F)cc(F)cc3Cl)c(Cl)cc21`, the result in [1], in assay [2] and in assay [3] was inactive.

Take `CN1C(=O)CC[C@H]1c1cccnc1`: the result in assay [1], in [2], in [3] and in assay [4] was inactive.

For the compound `CC1=CC(=O)/C(=C(/C)O)C(=O)O1`, the outcome in [1], in assay [2], in [3], in assay [4], in [6] and in assay [9] was inactive.

As for `C[C@]12CC[C@@H]3c4ccc(O)cc4CC[C@H]3[C@@H]1CC[C@H]2O`, the outcome in assay [1], in assay [2], in assay [3] and in [9] was inactive. In addition, the AC50 is 12.4 µM (active) in assay [4], 12.1 µM (active) in assay [6] and 10 µM (active) in assay [9].

For `c1ccc2ccccc2c1`, the result in assay [1], in assay [2], in [3], in assay [4], in [6] and in assay [10] was inactive. For the same compound, the compound was classed as inactive in [11].

With `COCC(C)OCC(C)OCC(C)O` (centres undefined), the result in assay [1], in [2], in assay [3], in assay [4] and in [6] was inactive.

On to `CCCCCCCCCC(=O)O`, for which the result in [1], in [2] and in assay [3] was inactive.

Turning to `CCCCCCCCCCCO`, the outcome in [1] and in assay [3] was inactive. In assay [2], the concentration at half-maximal activity (AC50) was 33.1 µM (active).

`O=C=NCCCCCCN=C=O`: the outcome in assay [1], in assay [2] and in assay [3] was inactive.

Take `Oc1ccc2ccccc2c1`: the outcome in assay [1], in [2] and in assay [3] was inactive.

As for `CCCCCc1ccc(N)cc1`, the result in assay [1], in assay [2] and in assay [3] was inactive.

Take `CCOC(=O)O[C@H](C)OC(=O)c1ccc2c(c1)cc(C(=O)NC1CCN(C(C)C)CC1)n2Cc1cc(-c2ccc(Cl)s2)on1`: the AC50 in assay [1] was 8.05 µM (active); in assay [2], 2.82 µM (active); in assay [3] it was 6.18 µM (active); in assay [4], 2.37 µM (active); in [6], 6.18 µM (active); in [7], 15.4 µM (active). The result in assay [5] was inactive.

Consider `CCCCCCCC[Si](OCC)(OCC)OCC`, for which the result in assay [1], in assay [3] and in assay [4] was inactive. Besides, the AC50 is 18.7 µM (active) in [2] and 31.7 µM (active) in assay [6].

Consider `NC(=O)c1nc(-c2cccc(-c3cc(F)ccc3OCC(F)(F)C(F)(F)F)c2)n[nH]1`, for which the half-maximal activity concentration (AC50) in [1] is 40.3 µM (active); in [2], 35.7 µM (active); in assay [3], 18.2 µM (active).

Take `O=C(O)c1ccccc1C(=O)OCc1ccccc1`: the result in [1], in assay [2], in assay [3] and in [4] was inactive.

On to `Cc1cn([C@H]2C[C@H](N=[N+]=[N-])[C@@H](CO)O2)c(=O)[nH]c1=O`, for which the result in assay [1], in assay [2], in assay [3] and in [4] was inactive.

Consider `CC[C@H](NC(=O)c1cc(F)ccc1NS(=O)(=O)c1cccc2cccnc12)c1ccccc1`, for which the result in assay [1], in assay [2], in assay [5] and in [12] was inactive. The AC50 in assay [3] was 8.99 µM (active); in assay [4] it was 22.5 µM (active).
